Records with an inconclusive call do not appear. Active and inactive are the calls of the source. Unless noted, the call rests on the fitted dose curve; in most records, active means well fitted curve in the direction sought with a large enough effect; inconclusive means small, poorly fitted or top-dose-only effect, or another doubt; inactive means no such curve, though single readings can be large; an effect the other way counts as inactive or inconclusive.
What was measured:
[1] = AP1 Signaling Pathway (AID 357; active means well fitted curve in either direction with a large enough effect, not every such curve was filed as active;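 further: ME-180 reporter cells stimulated with EGF at its EC50 level; on the % scale 0 is the no-effect control and ±100 the full control effect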); settings: ME-180 (cervical carcinoma) AP-1-bla reporter, EGF-induced, beta-lactamase ratio, 5 h; at 7.69 µM (top of the series) unless noted
Method in brief: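 Titration-series screen for positive or negative modulators of EC50 EGF-induced signaling in ME-180 cells carrying an AP-1-driven beta-lactamase reporter. After 5 hours at 37 degrees Celsius, CCF4 460nm/530nm emission ratio gave %Activity; AC50 values derived.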

[2] = target: Cytochrome P450 1A2 (Homo sapiens) (UniProt P05177); assay: p450-cyp1a2 (AID 410; calls by dose curve; further: potency means the concentration at half of the fitted maximal effect)
Cytochrome P450 1A2 (Homo sapiens), sequence (P05177 whole entry, looked up): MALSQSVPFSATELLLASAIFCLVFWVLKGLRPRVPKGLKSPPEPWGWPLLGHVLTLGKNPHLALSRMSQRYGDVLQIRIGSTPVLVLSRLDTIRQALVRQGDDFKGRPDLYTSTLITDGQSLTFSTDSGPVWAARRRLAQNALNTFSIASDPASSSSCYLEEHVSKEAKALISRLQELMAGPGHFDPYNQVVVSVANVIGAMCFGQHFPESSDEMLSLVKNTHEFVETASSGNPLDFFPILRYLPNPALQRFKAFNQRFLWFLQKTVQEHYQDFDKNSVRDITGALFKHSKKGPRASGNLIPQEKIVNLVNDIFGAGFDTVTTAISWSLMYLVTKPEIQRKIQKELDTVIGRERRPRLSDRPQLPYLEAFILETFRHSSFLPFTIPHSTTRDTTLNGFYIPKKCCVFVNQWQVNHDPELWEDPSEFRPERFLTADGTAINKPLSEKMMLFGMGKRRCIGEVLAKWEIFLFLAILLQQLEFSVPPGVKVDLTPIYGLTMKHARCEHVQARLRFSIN
Method in brief: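 Inhibition was calculated relative to 57 uM furafylline (full inhibition). The reaction used human CYP1A2 at 20nM with Luciferin-ME at its Km, 100uM, driven by an NADPH-regenerating system for 60 min at room temperature.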

[3] = NFAT Signaling Pathway (AID 444; active means well fitted curve in either direction with a large enough effect, not every such curve was filed as active;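 further: carbachol stimulus at about its EC50 of 1 µM final; on the % scale 0 is the no-effect control and ±100 the full control effect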); settings: Jurkat NFAT-bla M1, carbachol, beta-lactamase ratio, 5 h; at 7.69 µM (top of the series) unless noted
Method in brief: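 Read-out: CCF4 FRET ratio (460 nm/530 nm) after 1 h RT dye loading, used for %activity and AC50 from titration series. Cells: Jurkat NFAT-β-lactamase/M1 line, treated with compound plus 1 uM carbachol for 5 h, 37 °C.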

[4] = Stat Signaling Pathway (AID 446; active means well fitted curve in either direction with a large enough effect, not every such curve was filed as active;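 further: ME-180 cervical cancer cells given 40 pM IL-6 alongside compound; SIE-controlled beta-lactamase reporter measured as 460/530 nm FRET emission ratio; on the % scale 0 is the no-effect control and ±100 the full control effect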)
Method in brief: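 IL-6/STAT signaling read in ME-180 cells via an SIE beta-lactamase reporter. Stimulus was 40 pM IL-6 (its AC50) for 5 hrs, so both activation and inhibition register.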

[5] = target: Glucocorticoid receptor (Homo sapiens) (UniProt P04150); assay: GR-EFC Redistribution (AID 451; calls by dose curve; further: potency means the concentration at half of the fitted maximal effect); settings: CHO-K1 GR-EFC translocation, beta-gal luminescence, 2 h
Glucocorticoid receptor (Homo sapiens), sequence (P04150 whole entry, looked up, the tested form may be a part): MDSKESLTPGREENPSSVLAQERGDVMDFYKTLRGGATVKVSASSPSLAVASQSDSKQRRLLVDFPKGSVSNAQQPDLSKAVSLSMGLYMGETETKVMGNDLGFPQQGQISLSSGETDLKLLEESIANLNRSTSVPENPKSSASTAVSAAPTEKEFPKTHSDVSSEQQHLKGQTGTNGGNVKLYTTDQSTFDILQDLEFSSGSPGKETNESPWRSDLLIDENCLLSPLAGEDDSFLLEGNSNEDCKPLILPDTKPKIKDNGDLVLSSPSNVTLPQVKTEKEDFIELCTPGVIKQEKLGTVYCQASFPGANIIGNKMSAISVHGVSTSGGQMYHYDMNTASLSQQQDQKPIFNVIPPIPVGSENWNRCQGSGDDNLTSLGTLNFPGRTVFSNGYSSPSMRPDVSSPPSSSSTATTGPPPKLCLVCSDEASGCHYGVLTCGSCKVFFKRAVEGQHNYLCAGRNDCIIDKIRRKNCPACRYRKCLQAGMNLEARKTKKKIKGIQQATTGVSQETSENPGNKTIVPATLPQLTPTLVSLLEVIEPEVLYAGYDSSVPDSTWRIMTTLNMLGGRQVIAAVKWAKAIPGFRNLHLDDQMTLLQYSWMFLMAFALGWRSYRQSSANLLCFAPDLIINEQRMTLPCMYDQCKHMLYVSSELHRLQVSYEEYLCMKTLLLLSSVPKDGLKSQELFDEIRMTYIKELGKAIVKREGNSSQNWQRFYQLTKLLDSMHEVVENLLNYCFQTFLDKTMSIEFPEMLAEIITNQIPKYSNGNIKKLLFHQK
Method in brief: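 Translocation of GR-ED fusion to nuclear EA restores b-gal, read by luminescence after 1 h room-temperature detection. Engineered CHO-K1 biosensor cells, 1,000/well, exposed 2 h at 37 C to titrations up to 46 uM final.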

[6] = target: Mitogen-activated protein kinase 10 (Mus musculus) (UniProt Q61831); assay: JNK3 AlphaScreen Assay (AID 530; active means well fitted curve in either direction with a large enough effect, not every such curve was filed as active;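 further: kinase came from lysate of stimulated human HepG2 cells; signal reports phosphorylation of biotinylated GST-cJun 1-79 at Ser73 with 10 µM ATP; on the % scale 0 is the no-effect control and ±100 the full control effect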)
Method in brief: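 Room-temperature AlphaScreen kinase assay; pre-activated HepG2 lysate as JNK3 source, biotin-GST-cJun(1-79) substrate, 10 uM ATP, compound 15 min preincubation.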

[7] = target: Cytochrome P450 3A4 (Homo sapiens) (UniProt P08684); assay: qHTS Assay for Inhibitors and Substrates of Cytochrome P450 3A4 (AID 884); further: potency means the concentration at half of the fitted maximal effect; nearly all actives have a fitted effect of over 50% in size
Cytochrome P450 3A4 (Homo sapiens), sequence (P08684 whole entry, looked up): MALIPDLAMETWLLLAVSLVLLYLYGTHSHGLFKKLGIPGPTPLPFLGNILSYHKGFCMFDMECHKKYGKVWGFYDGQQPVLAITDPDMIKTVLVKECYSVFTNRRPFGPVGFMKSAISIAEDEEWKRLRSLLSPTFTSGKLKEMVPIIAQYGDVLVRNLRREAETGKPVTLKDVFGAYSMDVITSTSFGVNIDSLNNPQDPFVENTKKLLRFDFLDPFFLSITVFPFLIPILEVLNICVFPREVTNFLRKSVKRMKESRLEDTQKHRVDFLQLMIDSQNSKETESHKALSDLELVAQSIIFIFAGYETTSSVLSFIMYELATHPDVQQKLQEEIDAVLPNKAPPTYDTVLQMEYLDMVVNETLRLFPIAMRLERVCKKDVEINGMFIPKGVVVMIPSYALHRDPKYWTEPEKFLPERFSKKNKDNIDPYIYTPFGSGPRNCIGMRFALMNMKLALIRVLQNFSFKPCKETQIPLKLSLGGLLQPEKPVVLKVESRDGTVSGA
Method in brief: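 20 nM human CYP3A4 with 25 uM Luciferin-PPXE (at KM) in 200 mM KPO4, preincubated 10 min with compound; NADPH regeneration started a 60 min RT reaction. Luciferin detected by luminescence, normalized to 57 uM ketoconazole as full inhibition.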

[8] = target: Cytochrome P450 3A4 (Homo sapiens) (UniProt P08684); assay: qHTS Assay for Activators of Cytochrome P450 3A4 (AID 885); further: nearly all actives have a fitted effect of over 65% in size
Method in brief: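 Quantitative HTS format: compounds preincubated with 20nM human CYP3A4 and Luciferin-PPXE substrate at KM, reaction started by NADPH regeneration, stopped after 60 min, luciferase luminescence read 20 min later.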

[9] = target: Cytochrome P450 2C19 (Homo sapiens) (UniProt P33261); assay: qHTS Assay for Inhibitors and Substrates of Cytochrome P450 2C19 (AID 899); further: potency means the concentration at half of the fitted maximal effect; nearly all actives have a fitted effect of over 60% in size
Cytochrome P450 2C19 (Homo sapiens), sequence (P33261 whole entry, looked up): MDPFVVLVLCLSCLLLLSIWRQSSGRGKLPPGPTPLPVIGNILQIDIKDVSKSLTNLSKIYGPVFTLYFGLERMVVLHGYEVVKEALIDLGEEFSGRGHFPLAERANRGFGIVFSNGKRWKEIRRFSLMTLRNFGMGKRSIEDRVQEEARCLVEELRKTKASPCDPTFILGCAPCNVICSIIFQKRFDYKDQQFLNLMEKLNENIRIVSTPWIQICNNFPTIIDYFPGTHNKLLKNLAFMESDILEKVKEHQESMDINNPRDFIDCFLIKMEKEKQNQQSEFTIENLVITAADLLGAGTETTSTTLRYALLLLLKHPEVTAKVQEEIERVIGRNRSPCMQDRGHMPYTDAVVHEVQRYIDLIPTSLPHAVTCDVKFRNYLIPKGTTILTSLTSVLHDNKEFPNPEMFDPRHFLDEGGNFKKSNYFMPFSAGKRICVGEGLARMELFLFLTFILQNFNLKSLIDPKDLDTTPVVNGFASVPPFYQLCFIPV
Method in brief: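 Luminescence readout of luciferin formed from 10uM Luciferin-H EGE (KM level) by 5 nM CYP2C19 in 50mM KPO4. 60 min NADPH-driven reaction at 37C after 10 min compound preincubation; data scaled to 57uM ketoconazole inhibition.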

[10] = target: Dual specificity protein kinase CLK4 (Homo sapiens) (UniProt Q9HAZ1); assay: qHTS Assay for Inhibitors of CDC-like Kinase 4 (Kinase-Glo Assay) (AID 1770); further: nearly all actives have a fitted effect of over 65% in size; further: potency means the concentration at half of the fitted maximal effect
Dual specificity protein kinase CLK4 (Homo sapiens), sequence (Q9HAZ1 whole entry, looked up): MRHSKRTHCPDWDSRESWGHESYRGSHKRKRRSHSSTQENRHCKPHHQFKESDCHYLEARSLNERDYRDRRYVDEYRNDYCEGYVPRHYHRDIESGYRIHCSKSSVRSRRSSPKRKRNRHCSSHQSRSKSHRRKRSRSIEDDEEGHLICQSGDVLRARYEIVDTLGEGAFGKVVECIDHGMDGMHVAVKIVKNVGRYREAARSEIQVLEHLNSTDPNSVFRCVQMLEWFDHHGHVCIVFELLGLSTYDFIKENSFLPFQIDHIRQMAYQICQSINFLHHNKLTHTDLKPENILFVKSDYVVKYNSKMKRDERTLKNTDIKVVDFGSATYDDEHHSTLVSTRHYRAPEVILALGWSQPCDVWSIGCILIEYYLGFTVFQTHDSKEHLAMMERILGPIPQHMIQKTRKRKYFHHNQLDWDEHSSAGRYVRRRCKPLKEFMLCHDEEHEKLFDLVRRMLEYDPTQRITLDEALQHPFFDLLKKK
Method in brief: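 Recombinant human Clk4 (25 nM) phosphorylated RS repeat peptide (100 uM) with 1 uM ATP in Tris pH 7.5/MgCl2/EGTA/DTT/Triton buffer for 4.5 h at room temperature. Residual ATP was quantified by Kinase-Glo luciferase luminescence.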

[11] = target: Dual specificity protein kinase CLK4 (Homo sapiens) (UniProt Q9HAZ1); assay: qHTS Assay for Inhibitors of CDC-like Kinase 4 (ADP-Glo Assay) (AID 1771); further: nearly all actives have a fitted effect of over 70% in size; further: potency means the concentration at half of the fitted maximal effect
Method in brief: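 Kinase reaction: Clk4 at 25 nM, RS repeat peptide substrate at 100 uM, ATP at 1 uM, 1 hr, room temperature. Product ADP detected as luciferase signal via ADP-Glo.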

[12] = target: Dual specificity protein kinase CLK4 (Homo sapiens) (UniProt Q9HAZ1); assay: qHTS Assay for Inhibitors of CDC-like Kinase 4 (ADP-FP Assay) (AID 1795); further: nearly all actives have a fitted effect of over 60% in size; further: potency means the concentration at half of the fitted maximal effect
Method in brief: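 Recombinant human Clk4 (6.25 nM) phosphorylated RS repeat peptide (100 uM) with 1 uM ATP in Tris pH 7.5/MgCl2/EGTA/DTT/Triton buffer for one hour. ADP was quantified by Transcreener competitive fluorescence polarization against an ADP calibration curve.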

[13] = target: Lysosomal acid glucosylceramidase (Homo sapiens) (UniProt P04062); assay: Glucocerebrosidase-p2 (AID 348; in the data active means potency below about 10 µM; further: potency means the concentration at half of the fitted maximal effect); settings: purified GBA, blue fluorogenic substrate, 40 min
Lysosomal acid glucosylceramidase (Homo sapiens), sequence (P04062 whole entry, looked up): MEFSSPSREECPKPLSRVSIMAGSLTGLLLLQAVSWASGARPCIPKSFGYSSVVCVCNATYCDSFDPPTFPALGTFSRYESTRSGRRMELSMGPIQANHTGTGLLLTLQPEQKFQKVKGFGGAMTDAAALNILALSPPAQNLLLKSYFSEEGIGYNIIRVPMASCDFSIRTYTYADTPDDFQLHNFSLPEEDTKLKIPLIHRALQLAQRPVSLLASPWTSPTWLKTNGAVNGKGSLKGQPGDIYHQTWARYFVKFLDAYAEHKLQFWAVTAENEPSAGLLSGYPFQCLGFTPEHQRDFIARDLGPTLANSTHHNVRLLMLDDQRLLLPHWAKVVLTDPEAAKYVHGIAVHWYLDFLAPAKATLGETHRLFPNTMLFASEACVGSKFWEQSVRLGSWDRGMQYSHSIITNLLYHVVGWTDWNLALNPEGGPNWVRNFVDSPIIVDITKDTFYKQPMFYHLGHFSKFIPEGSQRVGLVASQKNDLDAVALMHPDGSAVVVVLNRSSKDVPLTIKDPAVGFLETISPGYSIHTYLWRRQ
Method in brief: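 Compounds titrated from 0.6 nM upwards against 0.2 nM enzyme in pH 5.9 citric acid/KH2PO4, taurocholate, tween-20; blue fluorogenic substrate 80 uM, 40 min room temperature, stopped and read Ex 365/Em 440 for AC50.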

[14] = target: Glucocorticoid receptor (Homo sapiens) (UniProt P04150); assay: GR-GFP Redistribution (AID 450;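 active means compounds whose dose series gives a full or clear partial fitted curve of increased nuclear translocation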; further: potency means the concentration at half of the fitted maximal effect); settings: U2OS GR-GFP nuclear translocation, laser cytometry, 2 h
[15] = target: Ubiquitin carboxyl-terminal hydrolase 1 (Homo sapiens) (UniProt O94782); assay: Inhibitors of USP1/UAF1: Pilot qHTS (AID 504865); further: nearly all actives have a fitted effect of over 35% in size; further: potency means the concentration at half of the fitted maximal effect
Ubiquitin carboxyl-terminal hydrolase 1 (Homo sapiens), sequence (O94782 whole entry, looked up): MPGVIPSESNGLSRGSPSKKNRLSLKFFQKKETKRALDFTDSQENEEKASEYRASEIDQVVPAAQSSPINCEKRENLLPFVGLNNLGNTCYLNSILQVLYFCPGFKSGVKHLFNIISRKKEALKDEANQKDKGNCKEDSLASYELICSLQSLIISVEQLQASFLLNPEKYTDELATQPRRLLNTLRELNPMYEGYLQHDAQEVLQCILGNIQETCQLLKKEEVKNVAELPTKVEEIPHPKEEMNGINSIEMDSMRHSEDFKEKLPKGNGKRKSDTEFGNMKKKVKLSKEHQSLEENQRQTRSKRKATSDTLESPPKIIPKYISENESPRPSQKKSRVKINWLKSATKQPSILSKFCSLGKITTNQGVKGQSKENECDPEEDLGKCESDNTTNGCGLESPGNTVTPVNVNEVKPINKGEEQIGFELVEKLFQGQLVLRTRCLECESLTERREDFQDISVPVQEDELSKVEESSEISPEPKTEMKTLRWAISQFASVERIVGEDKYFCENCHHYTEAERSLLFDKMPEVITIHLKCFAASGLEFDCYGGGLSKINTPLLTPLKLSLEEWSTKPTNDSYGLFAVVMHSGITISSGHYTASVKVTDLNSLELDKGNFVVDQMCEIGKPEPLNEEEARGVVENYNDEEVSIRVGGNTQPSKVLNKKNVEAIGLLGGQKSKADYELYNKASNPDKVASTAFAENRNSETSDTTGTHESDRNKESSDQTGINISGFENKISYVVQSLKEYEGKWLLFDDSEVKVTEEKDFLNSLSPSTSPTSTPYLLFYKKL
Method in brief: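 USP1/UAF1 complex (1nM) preincubated with compound 15 min at room temperature, then Ub-Rho substrate (150nM final) added. Fluorescence read kinetically at 480/540 nm, 6 reads every 60 seconds. Buffer: 50mM HEPES pH 7.8, 0.5mM EDTA, 0.1 mg/ml BSA, 1mM TCEP, 0.01% Tween-20.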

[16] = target: 3',5'-cyclic-AMP phosphodiesterase 4B (Homo sapiens) (UniProt Q07343); assay: qHTS Assay for Inhibitors of PDE-IV (AID 607; active means well fitted activation curve with a large enough effect in the main read-out, with a control signal flat, not every such curve was filed as active; further: % of control where 0% means no effect)
3',5'-cyclic-AMP phosphodiesterase 4B (Homo sapiens), sequence (Q07343 whole entry, looked up): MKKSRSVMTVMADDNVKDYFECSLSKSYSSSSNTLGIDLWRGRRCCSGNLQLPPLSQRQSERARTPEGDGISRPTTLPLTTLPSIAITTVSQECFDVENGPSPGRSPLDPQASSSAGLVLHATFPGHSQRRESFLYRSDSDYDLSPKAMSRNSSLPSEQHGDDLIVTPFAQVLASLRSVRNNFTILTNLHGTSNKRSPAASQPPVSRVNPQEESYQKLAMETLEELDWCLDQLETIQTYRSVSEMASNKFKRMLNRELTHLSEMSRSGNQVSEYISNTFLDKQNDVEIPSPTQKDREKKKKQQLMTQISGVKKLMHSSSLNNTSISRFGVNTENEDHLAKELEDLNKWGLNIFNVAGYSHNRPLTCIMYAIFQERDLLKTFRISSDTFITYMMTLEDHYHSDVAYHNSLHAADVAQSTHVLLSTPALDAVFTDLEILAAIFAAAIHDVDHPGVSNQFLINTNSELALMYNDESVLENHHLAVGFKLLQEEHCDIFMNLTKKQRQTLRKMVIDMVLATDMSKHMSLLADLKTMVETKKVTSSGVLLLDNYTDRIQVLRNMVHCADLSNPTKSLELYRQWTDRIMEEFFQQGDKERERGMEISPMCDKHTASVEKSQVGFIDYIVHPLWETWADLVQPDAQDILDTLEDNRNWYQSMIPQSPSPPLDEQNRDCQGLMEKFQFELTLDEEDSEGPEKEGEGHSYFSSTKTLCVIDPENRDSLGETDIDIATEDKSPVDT
Method in brief: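 Live HEK293 cells with a modified cyclic nucleotide-gated (CNG) channel report intracellular cAMP via membrane-potential dye fluorescence (ex 535/em 590 nm). Endogenous PDE-IV was targeted. Compounds were tested at up to 22.9 uM final; RO 20-1724 100 uM served as control.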

[17] = target: Cytochrome P450 2C9 (Homo sapiens) (UniProt P11712); assay: qHTS Assay for Inhibitors and Substrates of Cytochrome P450 2C9 (AID 883); further: potency means the concentration at half of the fitted maximal effect; nearly all actives have a fitted effect of over 60% in size
Method in brief: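 Luminescent read-out of deoxyluciferin hydroxylation, normalized to 57uM sulphaphenazole (AC100). Reaction: 10nM enzyme, 100uM Luciferin-H (equal to KM), 25mM KPO4, 10 min compound preincubation, then 60 min with NADPH regeneration, both at 37C.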

[18] = target: Cytochrome P450 2D6 (Homo sapiens) (UniProt P10635); assay: qHTS Assay for Inhibitors and Substrates of Cytochrome P450 2D6 (AID 891); further: potency means the concentration at half of the fitted maximal effect; nearly all actives have a fitted effect of over 60% in size
Method in brief: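 Human CYP2D6 (5 nM) with 30 uM Luciferin-ME EGE (at Km) in 100 mM KPO4, compound preincubated 10 min, then NADPH regeneration system for 60 min at room temperature. Luciferin read by luminescence; normalized to 1.43 uM quinidine.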

Clc1ccccc1-c1nc(Nc2ccncc2)c2ccccc2n1
active: Potency [2] 0.501 µM | Potency [7] 3.98 µM | Potency [9] 5.01 µM | Potency [10] 7.94 µM | Potency [11] 7.94 µM | Potency [12] 10 µM
inactive: activity change, negative = inhibition [1] -2.96% | activity change, negative = inhibition [3] 8.97% | outcome [4] | Potency [5] > 46 µM | Potency [6] | outcome [8]

Cc1nc2cnc(OCc3ccccc3)nc2n(CCc2ccccc2)c1=O
inactive: Potency [13] > 11.4 µM | activity change, negative = inhibition [1] 2.1% | activity change, negative = inhibition [3] -10.4% | outcome [4] | Potency [14] > 9.22 µM | Potency [5] > 46 µM | outcome [8] | Potency [10] | Potency [11] | Potency [12] | Potency [15]

COc1ccccc1-c1nc(Nc2ccncc2)c2ccccc2n1
active: Potency [2] 0.316 µM | Potency [10] 14.1 µM | Potency [11] 12.6 µM | Potency [12] 14.1 µM
inactive: activity change, negative = inhibition [1] -6.27% | outcome [4] | Potency [14] > 46 µM | Potency [5] > 46 µM | Potency [6] | outcome [8] | Potency [15]

c1cn(-c2ncnc3ccc(-c4ccoc4)cc23)cn1
inactive: Potency [13] > 11.4 µM | activity change, negative = inhibition [3] -5.74% | outcome [4] | Potency [14] > 46 µM | Potency [5] > 46 µM | Potency [16] | outcome [8] | Potency [15]
active: Potency [2] 1.26 µM | Potency [7] 0.631 µM | Potency [10] 0.141 µM | Potency [11] 0.199 µM | Potency [12] 0.0708 µM

O=c1c(CCc2ccccc2)nc2cnc(Nc3ccccc3)nc2n1C[C@H]1CCCO1
inactive: Potency [13] > 11.4 µM | activity change, negative = inhibition [1] 16.4% | outcome [4] | Potency [14] > 9.22 µM | Potency [6] | Potency [10] | Potency [11] | Potency [12] | Potency [15]

O=c1c(-c2ccccc2)nc2cncnc2n1Cc1ccccc1
inactive: Potency [13] > 11.4 µM | activity change, negative = inhibition [1] -16.6% | activity change, negative = inhibition [3] -1.09% | outcome [4] | Potency [5] > 46 µM | Potency [6] | Potency [10] | Potency [11] | Potency [12] | Potency [15]

CN(C)C(=O)c1ccc(-c2nc(N3CCOCC3)c3ccccc3n2)cc1
inactive: Potency [13] > 11.4 µM | activity change, negative = inhibition [1] 0.443% | activity change, negative = inhibition [3] 21.6% | outcome [4] | Potency [5] > 46 µM | Potency [6] | Potency [16] | Potency [10] | Potency [11] | Potency [12] | Potency [15]

Cc1cnc(CNc2ncnc3ccc(-c4ccccc4Cl)cc23)cn1
inactive: Potency [13] > 11.4 µM | activity change, negative = inhibition [1] 14.6% | activity change, negative = inhibition [3] 7.91% | Potency [14] > 46 µM | Potency [5] > 46 µM | outcome [8] | Potency [15]
active: Potency [2] 6.31 µM | Potency [7] 2.51 µM | Potency [10] 15.8 µM | Potency [11] 14.1 µM | Potency [12] 10 µM

COc1ccccc1-c1nc(N2CCN(C)CC2)c2ccccc2n1
inactive: activity change, negative = inhibition [1] 9.75% | activity change, negative = inhibition [3] 4.89% | outcome [4] | Potency [14] > 46 µM | Potency [5] > 46 µM | Potency [6] | Potency [16] | outcome [8] | Potency [10] | Potency [11] | Potency [15]
active: Potency [2] 12.6 µM

COc1ccc2[nH]cc(CCNc3ncncc3-c3ccccc3OC)c2c1
inactive: Potency [13] > 11.4 µM | activity change, negative = inhibition [1] -16.8% | activity change, negative = inhibition [3] -9.5% | outcome [4] | Potency [14] > 46 µM | Potency [5] > 46 µM | Potency [16] | outcome [8] | Potency [15]
active: Potency [2] 2.51 µM | Potency [17] 0.251 µM | Potency [7] 0.126 µM | Potency [18] 1.26 µM | Potency [9] 0.0794 µM | Potency [10] 8.91 µM | Potency [11] 25.1 µM

CCNc1ncc2nc(CCc3ccccc3)c(=O)n(Cc3cccc(OC)c3)c2n1
active: Potency [2] 12.6 µM | Potency [9] 6.31 µM
inactive: Potency [13] > 11.4 µM | activity change, negative = inhibition [1] 16.5% | activity change, negative = inhibition [3] -6.29% | outcome [4] | Potency [14] > 9.22 µM | Potency [5] > 46 µM | Potency [6] | outcome [8] | Potency [10] | Potency [11] | Potency [15]

COc1ccccc1CNc1cc(-c2cccnc2)ncn1
active: Potency [2] 1 µM | Potency [7] 0.631 µM | Potency [18] 5.01 µM | Potency [10] 25.1 µM | Potency [11] 31.6 µM
inactive: Potency [13] > 11.4 µM | activity change, negative = inhibition [1] -4.39% | activity change, negative = inhibition [3] -5.01% | outcome [4] | Potency [14] > 46 µM | Potency [5] > 46 µM | Potency [16] | outcome [8] | Potency [15]

N#Cc1cccc(-c2ccc3ncnc(NCc4cccs4)c3c2)c1
active: Potency [2] 0.1 µM | Potency [7] 3.16 µM | Potency [10] 10 µM | Potency [11] 8.91 µM | Potency [15] 22.4 µM
inactive: Potency [13] > 11.4 µM | outcome [4] | Potency [14] > 46 µM | Potency [5] > 46 µM | Potency [6] | Potency [16] | outcome [8]

COCCn1c(=O)c(-c2cccc(C#N)c2)nc2cnc(Oc3cccc(Cl)c3)nc21
inactive: Potency [13] > 11.4 µM | activity change, negative = inhibition [1] -5.9% | activity change, negative = inhibition [3] -4.85% | outcome [4] | Potency [14] > 9.22 µM | Potency [5] > 46 µM | Potency [6] | Potency [16] | Potency [10] | Potency [11] | Potency [15]
